The nature of assay [1]: antimalarial activity against Dd2 strain (AID 2302;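 active means growth inhibition above 50% at the single 2 µM test dose, taken to imply half-maximal potency below 2 µM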;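 further: 0% = DMSO untreated growth and 100% = chloroquine plus artemisinin killed control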). The following applies: P. falciparum Dd2 in RBCs, LDH growth readout, 72 h; at 2 µM; stronger effect = higher value.
Assay [2] is described as follows: HepG2 cytotoxicity, primary screen, cytotoxicity control for P. falciparum antimalarial project, cell-based, ATP luminescence (AID 2303;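 active means inhibition above 50%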;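 further: 0% = DMSO wells and 100% = digitonin-killed cells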). The following applies: HepG2 viability, 24-48 h, at 10 µM, stronger effect = higher value.
Assay [3] addresses L-lactate dehydrogenase (Plasmodium falciparum (isolate CDC / Honduras)) (UniProt Q27743). In words: PfLDH activity inhibition – cell lysate, 3D7 strain, counter-screen for P. falciparum growth inhibition project (AID 2304).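 Further: 0% = vehicle and 100% = reference inhibitor.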 The settings on record: P. falciparum 3D7 crude extract, LDH APAD/NBT absorbance; at 2 µM; stronger effect = higher value.
Assay [4] in a line: inhibition of 3D7 malaria parasite growth – strain 3D7 (AID 2306).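 Further: 0% = DMSO wells and 100% = chloroquine plus artemisinin control wells.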 The following applies: P. falciparum 3D7 erythrocytic growth, LDH absorbance, 72 h; at 2 µM; stronger effect = higher value.
Assay [5] has as its target Calcium-dependent protein kinase 1 (Plasmodium falciparum (isolate 3D7)) (UniProt P62344). In words: PfCDPK1 kinase inhibitors, biochemical, TCAMS library (AID 1159585; cut-off not given, nearly all actives have IC50 up to about 0.98 µM;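 further: inhibitors leave more ATP so luminescence rises with inhibition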). The settings on record: recombinant PfCDPK1, Kinase-Glo ATP depletion luminescence. (Kinase-Glo measures the ATP left after a reaction by luminescence.)
Assay [6] deals with Plasmodium falciparum protein kinase 6 (PK6, PF3D7_1337100) (UniProt Q8IDW1). Nature of the assay: PfPK6 kinase inhibitors, biochemical, TCAMS library (AID 1159586). The following applies: recombinant PfPK6, Kinase-Glo ATP depletion luminescence.
Plasmodium falciparum protein kinase 6 (PK6, PF3D7_1337100), sequence (Q8IDW1 1-305): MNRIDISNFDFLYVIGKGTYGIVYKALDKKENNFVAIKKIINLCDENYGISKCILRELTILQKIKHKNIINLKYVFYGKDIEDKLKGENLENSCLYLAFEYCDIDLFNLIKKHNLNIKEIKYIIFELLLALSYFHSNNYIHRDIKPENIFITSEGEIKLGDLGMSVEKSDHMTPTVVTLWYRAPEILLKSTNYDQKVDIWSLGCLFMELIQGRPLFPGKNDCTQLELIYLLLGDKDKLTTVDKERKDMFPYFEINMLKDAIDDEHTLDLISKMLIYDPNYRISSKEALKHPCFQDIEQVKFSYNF
Assay [7] addresses Protein kinase 7 (PK7), Plasmodium falciparum 3D7 (PF3D7_0213400) (UniProt Q7YTF7). Nature of the assay: inhibition of Plasmodium PK7 catalytic activity – biochemical, TCAMS antimalarial set, Kinase-Glo luminescence (AID 1159587). The settings on record: recombinant PfPK7, Kinase-Glo ATP depletion luminescence.
Assay [8] has as its target Calcium-dependent protein kinase 4 (Plasmodium falciparum (isolate 3D7)) (UniProt Q8IBS5). In words: PfCDPK4 kinase inhibitors, biochemical, TCAMS library (AID 1159588; cut-off not given, nearly all actives have IC50 up to about 0.91 µM). The following applies: recombinant PfCDPK4, Kinase-Glo ATP depletion luminescence.

This note sets out measurements from PubChem BioAssay.

Each structure is given as a SMILES string. Values without a mark were called inactive. For some of these results: Results with a measured potency or affinity are listed apart. Active and inactive are the calls of the source. Unless noted, how the calls were made is not given here.

L-lactate dehydrogenase (Plasmodium falciparum (isolate CDC / Honduras)), sequence (Q27743 whole entry, looked up): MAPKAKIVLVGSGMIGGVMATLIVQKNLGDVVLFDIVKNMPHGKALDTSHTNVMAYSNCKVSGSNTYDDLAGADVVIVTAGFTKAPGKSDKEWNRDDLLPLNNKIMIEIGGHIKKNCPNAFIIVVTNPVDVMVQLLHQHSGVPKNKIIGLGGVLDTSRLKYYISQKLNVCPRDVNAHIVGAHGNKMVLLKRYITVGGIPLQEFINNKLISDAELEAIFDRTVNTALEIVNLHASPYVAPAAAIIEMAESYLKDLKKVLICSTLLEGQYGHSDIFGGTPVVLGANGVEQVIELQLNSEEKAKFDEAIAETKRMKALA
Protein kinase 7 (PK7), Plasmodium falciparum 3D7 (PF3D7_0213400), sequence (Q7YTF7 1-343): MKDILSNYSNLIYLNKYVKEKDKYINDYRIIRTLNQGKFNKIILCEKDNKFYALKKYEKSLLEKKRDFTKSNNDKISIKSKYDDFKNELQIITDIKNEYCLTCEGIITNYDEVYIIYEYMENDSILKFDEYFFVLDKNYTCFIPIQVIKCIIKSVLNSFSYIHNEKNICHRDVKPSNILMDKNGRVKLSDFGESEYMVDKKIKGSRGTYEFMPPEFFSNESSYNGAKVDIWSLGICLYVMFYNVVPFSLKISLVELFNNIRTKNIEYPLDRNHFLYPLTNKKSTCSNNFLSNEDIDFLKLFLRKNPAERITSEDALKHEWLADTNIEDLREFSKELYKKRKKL
Calcium-dependent protein kinase 1 (Plasmodium falciparum (isolate 3D7)), sequence (P62344 whole entry, looked up): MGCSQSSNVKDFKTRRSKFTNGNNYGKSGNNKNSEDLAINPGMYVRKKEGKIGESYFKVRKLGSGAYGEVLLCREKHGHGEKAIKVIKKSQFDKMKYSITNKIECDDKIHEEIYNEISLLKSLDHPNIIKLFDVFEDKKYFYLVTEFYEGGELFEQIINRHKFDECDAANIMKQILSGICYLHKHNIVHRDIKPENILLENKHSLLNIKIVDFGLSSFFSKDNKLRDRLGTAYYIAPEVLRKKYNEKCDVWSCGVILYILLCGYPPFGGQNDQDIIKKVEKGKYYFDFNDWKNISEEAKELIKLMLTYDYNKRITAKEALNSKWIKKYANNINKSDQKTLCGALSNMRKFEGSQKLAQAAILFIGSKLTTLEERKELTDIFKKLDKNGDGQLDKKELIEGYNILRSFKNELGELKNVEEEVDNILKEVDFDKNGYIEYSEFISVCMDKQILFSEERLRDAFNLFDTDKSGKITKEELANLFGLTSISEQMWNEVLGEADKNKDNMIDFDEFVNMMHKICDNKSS
Calcium-dependent protein kinase 4 (Plasmodium falciparum (isolate 3D7)), sequence (Q8IBS5 whole entry, looked up): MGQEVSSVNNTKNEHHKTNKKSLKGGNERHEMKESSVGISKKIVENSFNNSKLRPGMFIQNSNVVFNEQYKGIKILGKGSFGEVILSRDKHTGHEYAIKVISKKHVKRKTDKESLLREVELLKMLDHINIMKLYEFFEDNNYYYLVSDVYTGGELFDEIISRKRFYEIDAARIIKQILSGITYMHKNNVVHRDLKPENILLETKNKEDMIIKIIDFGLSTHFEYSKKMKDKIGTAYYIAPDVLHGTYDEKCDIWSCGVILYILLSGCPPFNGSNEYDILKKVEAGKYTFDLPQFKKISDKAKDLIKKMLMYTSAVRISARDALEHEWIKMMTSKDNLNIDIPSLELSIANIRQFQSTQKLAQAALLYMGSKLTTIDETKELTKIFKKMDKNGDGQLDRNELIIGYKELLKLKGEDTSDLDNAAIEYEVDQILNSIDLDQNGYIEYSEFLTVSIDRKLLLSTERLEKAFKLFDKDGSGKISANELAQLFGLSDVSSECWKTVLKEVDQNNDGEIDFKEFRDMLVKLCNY

As a reminder, the inhibition is the relative decrease from the control value, in per cent. Turning to `CC(=O)c1cccc(S(=O)(=O)NCCCNc2nc3cc(C)cc(C)c3cc2C#N)c1`, the figures for the growth inhibition in assay [1] and in assay [4] were 75% (active) and 95% (active), respectively. Moreover, the inhibition in assay [2] was 11%; in assay [3], 1%. Besides, the outcome in assay [5], in assay [6], in assay [7] and in assay [8] was inactive.

For the compound `c1ccc(C2=NN=C(c3ccccn3)[C@H]3[C@H]4C[C@@H]([C@@H]23)[C@@H]2[C@H]4[C@H]3C[C@@H]2c2ccccc23)nc1`, the results for the growth inhibition in assay [1] and in assay [4] were 77% (active) and 98% (active), respectively. Besides, the inhibition in assay [2] was 39%; in assay [3], -3%. Further, the result in assay [5], in assay [6], in assay [7] and in assay [8] was inactive.

Turning to `CC(C)C[C@@H](NC(=O)NC1CCC(CCN2[C@@H]3CC[C@H]2CC(OC(=O)C(CO)c2ccccc2)C3)CC1)C(O)(c1ccccc1)c1ccccc1` (stereo not given in full), the growth inhibition in assay [1] was 71% (active); in assay [4] it was 95% (active). Also, the inhibition in assay [2] was 21%; in assay [3], -6%. For the same compound, the outcome in assay [5], in assay [6], in assay [7] and in assay [8] was inactive.

In the case of `CCN(CC)CCN(Cc1ccc(-c2ccc(C(F)(F)F)cc2)cc1)C(=O)Cn1c(CCc2ccc(F)c(F)c2F)nc(=O)c2ccccc21`, the growth inhibition was 66% (active) in assay [1] and 97% (active) in assay [4]. In addition, the inhibition is 38% in assay [2] and -10% in assay [3]. Moreover, the outcome in assay [5], in assay [6], in assay [7] and in assay [8] was inactive.

With `CCc1cccc(OCCCON2C(N)=NC(N)=NC2(C)C)c1`, the growth inhibition in assay [1] was 94% (active); in assay [4], 95% (active). Further, the inhibition in assay [2] was 63% (active); in assay [3], 5%. Moreover, the outcome in assay [5], in assay [6], in assay [7] and in assay [8] was inactive.

With `CS(=O)(=O)Nc1cccc(-c2cnc3[nH]cc(-c4ccc(C(=O)O)cc4)c3c2)c1`, the results for the growth inhibition in assay [1] and in assay [4] were 82% (active) and 98% (active), respectively. Besides, the inhibition in assay [2] is -11%; in assay [3], 0%. Further, the result in assay [5], in assay [6], in assay [7] and in assay [8] was inactive.

Take `CN1CCN(CCCCCCNc2c3ccccc3nc3ccccc23)CC1`: the growth inhibition in assay [1] is -4%; in assay [4], 101% (active). Besides, the inhibition in assay [2] was 35%; in assay [3] it was -3%. Moreover, the result in assay [5], in assay [6], in assay [7] and in assay [8] was inactive.

On to `Cc1cc(NN=Cc2ccccc2F)c2cc(F)ccc2n1`, for which the growth inhibition in assay [1] was 97% (active); in assay [4] it was 101% (active). In addition, the inhibition in assay [2] was 9%; in assay [3] it was -5%. Further, the outcome in assay [5], in assay [6], in assay [7] and in assay [8] was inactive.

As for `Cc1cc(Cl)ccc1NC(=O)Nc1ccc2nccc(N3CCN(C)CC3)c2c1`, the growth inhibition in assay [1] is 74% (active); in assay [4], 101% (active). For the same compound, the inhibition is -1% in assay [2] and 1% in assay [3]. For the same compound, the result in assay [5], in assay [6], in assay [7] and in assay [8] was inactive.

For `COc1ccccc1NC(=O)Nc1ccc(-c2ccc(-c3nc4ccc(C(F)(F)F)cc4[nH]3)cc2)cc1`, the growth inhibition in assay [1] was 61% (active); in assay [4], 101% (active). In addition, the inhibition is 52% (active) in assay [2] and 3% in assay [3]. Further, the outcome in assay [5], in assay [6], in assay [7] and in assay [8] was inactive.

As to `COc1cccc2c(NN=Cc3cccc([N+](=O)[O-])c3)ccnc12`, the figures for the growth inhibition in assay [1] and in assay [4] were 47% and 100% (active), respectively. The inhibition in assay [2] was 12%; in assay [3], -7%. Moreover, the outcome in assay [5], in assay [6], in assay [7] and in assay [8] was inactive.

On to `Clc1ccc(Cc2nc3ccccc3[nH]2)cc1Cl`, for which the growth inhibition in assay [1] was 2%; in assay [4] it was 98% (active). The inhibition is 5% in assay [2] and 0% in assay [3]. Moreover, the outcome in assay [5], in assay [6], in assay [7] and in assay [8] was inactive.

`CCc1cc(OC)ccc1C1CCN(CCCCNC(=O)c2ccc(NC(=O)c3ccc(Cl)cc3)cc2)CC1`: the values for the growth inhibition in assay [1] and in assay [4] were 61% (active) and 95% (active), respectively. For the same compound, the inhibition in assay [2] is 23%; in assay [3] it was 6%. Besides, the result in assay [5], in assay [6], in assay [7] and in assay [8] was inactive.

In the case of `Cc1[nH]c(C)c(-c2ccc(OCc3ccc(F)cc3)cc2)c(=O)c1Br`, the growth inhibition in assay [1] was 97% (active); in assay [4], 98% (active). For the same compound, the inhibition was 16% in assay [2] and -2% in assay [3]. Further, the result in assay [5], in assay [6], in assay [7] and in assay [8] was inactive.

On to `O=C(NC(Cc1ccccc1)C(=O)O)c1cc(=O)c2ccccc2o1` (stereo not given), for which the growth inhibition was 10% in assay [1] and 99% (active) in assay [4]. Besides, the values for the inhibition in assay [2] and in assay [3] were 53% (active) and -6%, respectively. The result in assay [5], in assay [6], in assay [7] and in assay [8] was inactive.

On to `CCc1ccc(CNCC(CCNc2cc(=O)c3ccccc3[nH]2)NCc2cc(Br)cc(Br)c2)o1` (stereo not given), for which the growth inhibition is 92% (active) in assay [1] and 100% (active) in assay [4]. For the same compound, the inhibition in assay [2] was -11%; in assay [3], 1%. Also, the result in assay [5], in assay [6], in assay [7] and in assay [8] was inactive.

Regarding `CCOC(=O)c1[nH]c(-c2cc(Cl)nc(Cl)c2)nc1NC(=S)NCc1ccc(NS(C)(=O)=O)cc1`, the growth inhibition in assay [1] was 98% (active); in assay [4], 100% (active). In addition, the inhibition in assay [2] and in assay [3] was -1% throughout. Further, the outcome in assay [5], in assay [6], in assay [7] and in assay [8] was inactive.

On to `Oc1ccc(-c2nc3c4cc(I)ccc4c4ccc(I)cc4c3[nH]2)cc1`, for which the growth inhibition in assay [1] was 51% (active); in assay [4] it was 98% (active). Moreover, the inhibition was -3% in assay [2] and 2% in assay [3]. In addition, the outcome in assay [5], in assay [6], in assay [7] and in assay [8] was inactive.

Turning to `CC[C@H](NC(=O)c1ccc(NC(=O)OC(C)(C)C)cc1)C(=O)N[C@@H](CO)C(=O)NCCCCc1ccccc1`, the growth inhibition in assay [1] is 94% (active); in assay [4], 98% (active). Besides, the inhibition is -6% in assay [2] and 1% in assay [3]. For the same compound, the outcome in assay [5], in assay [6], in assay [7] and in assay [8] was inactive.

`CO/C(=C\C=C\c1cc2cc(Cl)c(Cl)cc2[nH]1)C(=O)NCCCNC12CC3CC(CC(C3)C1)C2`: the growth inhibition was 76% (active) in assay [1] and 99% (active) in assay [4]. Also, the figures for the inhibition in assay [2] and in assay [3] were 29% and -2%, respectively. Moreover, the result in assay [5], in assay [6], in assay [7] and in assay [8] was inactive.
